Measured values: PubChem BioAssay (EPA / NIEHS)
Values joined by “and” are separate entries in the source; they are usually repeats but may differ in a detail not shown here. Identical values can stand only once. Results filed as inconclusive are left out. The source holds several records for some structures; these can differ, active in one and inactive in another. Active and inactive are the calls of the source. How the source made its calls, unless noted: active means hit-call score of the fitted dose curve at least 0.9, where 1 is the maximum; inactive means score below 0.9.

How the values were obtained:
[1] = biological target: Glucocorticoid receptor (Homo sapiens) (UniProt P04150); test: ATG_GR_TRANS: Attagene TRANS-FACTORIAL HepG2 Assay for human Glucocorticoid Receptor (GR) (AID 2282978; active means hit-call score of the fitted dose curve at least 0.9, where 1 is the maximum;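 further: activators score as hits since higher reporter transcript over DMSO is fitted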); settings: HepG2 Attagene TRANS GR reporter, mRNA transcription
Glucocorticoid receptor (Homo sapiens), sequence (P04150 whole entry, looked up, the tested form may be a part): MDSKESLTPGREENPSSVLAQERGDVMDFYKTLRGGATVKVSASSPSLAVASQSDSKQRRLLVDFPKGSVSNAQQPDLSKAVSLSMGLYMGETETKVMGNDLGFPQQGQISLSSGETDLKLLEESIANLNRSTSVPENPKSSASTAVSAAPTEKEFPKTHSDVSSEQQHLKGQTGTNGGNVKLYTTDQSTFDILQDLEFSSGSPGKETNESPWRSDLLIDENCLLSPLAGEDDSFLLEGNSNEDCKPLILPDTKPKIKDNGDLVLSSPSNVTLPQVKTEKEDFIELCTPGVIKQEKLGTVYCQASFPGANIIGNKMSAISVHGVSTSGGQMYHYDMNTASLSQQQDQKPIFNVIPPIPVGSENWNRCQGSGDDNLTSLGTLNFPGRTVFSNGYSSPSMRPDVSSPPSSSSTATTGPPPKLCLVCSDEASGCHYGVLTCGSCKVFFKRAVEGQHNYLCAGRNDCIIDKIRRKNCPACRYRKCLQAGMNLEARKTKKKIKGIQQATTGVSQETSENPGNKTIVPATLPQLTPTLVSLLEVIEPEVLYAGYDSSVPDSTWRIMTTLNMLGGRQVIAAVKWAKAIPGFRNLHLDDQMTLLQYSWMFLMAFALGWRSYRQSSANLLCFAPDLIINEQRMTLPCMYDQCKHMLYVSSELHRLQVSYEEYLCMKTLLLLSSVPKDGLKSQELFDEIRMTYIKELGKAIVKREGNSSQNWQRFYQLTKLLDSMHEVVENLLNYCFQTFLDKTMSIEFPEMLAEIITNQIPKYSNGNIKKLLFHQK
In short: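 Transiently transfected HepG2 cells express chimeric NR-GAL4 proteins acting on GAL4-UAS reporter units. Compounds are applied for 24 h. mRNA induction over DMSO is measured by capillary electrophoresis.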

[2] = biological target: Bile acid receptor (Homo sapiens) (UniProt Q96RI1); test: ATG_FXR_TRANS: Attagene TRANS-FACTORIAL HepG2 Assay for Farnesoid X Receptor (FXR) (AID 2282979; active means hit-call score of the fitted dose curve at least 0.9, where 1 is the maximum;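 further: hits raise reporter mRNA above DMSO so AC50 marks FXR activation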); settings: HepG2 Attagene TRANS FXR-GAL4 reporter transcription
Bile acid receptor (Homo sapiens), sequence (Q96RI1 whole entry, looked up, the tested form may be a part): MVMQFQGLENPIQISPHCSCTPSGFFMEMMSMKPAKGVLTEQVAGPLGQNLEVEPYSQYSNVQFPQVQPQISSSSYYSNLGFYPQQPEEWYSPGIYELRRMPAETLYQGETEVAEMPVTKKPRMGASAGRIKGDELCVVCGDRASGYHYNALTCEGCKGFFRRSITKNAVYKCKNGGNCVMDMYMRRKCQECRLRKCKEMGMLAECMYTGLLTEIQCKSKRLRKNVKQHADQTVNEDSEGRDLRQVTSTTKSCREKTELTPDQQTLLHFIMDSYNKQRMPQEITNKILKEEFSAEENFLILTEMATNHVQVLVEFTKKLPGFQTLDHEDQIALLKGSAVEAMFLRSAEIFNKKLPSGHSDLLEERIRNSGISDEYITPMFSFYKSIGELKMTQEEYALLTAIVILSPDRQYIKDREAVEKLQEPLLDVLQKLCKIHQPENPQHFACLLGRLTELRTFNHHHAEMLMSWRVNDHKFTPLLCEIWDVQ
In short: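 After 24 h chemical treatment of transfected HepG2 cells, GAL4-UAS reporter transcripts driven by an exogenous FXR-GAL4 fusion were measured by RT-PCR and capillary electrophoresis. Increases over DMSO were fitted.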

[3] = biological target: Oxysterols receptor LXR-alpha (Homo sapiens) (UniProt Q13133); test: ATG_LXRa_TRANS: Attagene TRANS-FACTORIAL HepG2 Assay for human Liver X Receptor alpha (LXRa) (AID 2282980; active means hit-call score of the fitted dose curve at least 0.9, where 1 is the maximum); settings: HepG2 Attagene TRANS reporter, LXRa transactivation
Oxysterols receptor LXR-alpha (Homo sapiens), sequence (Q13133 whole entry, looked up, the tested form may be a part): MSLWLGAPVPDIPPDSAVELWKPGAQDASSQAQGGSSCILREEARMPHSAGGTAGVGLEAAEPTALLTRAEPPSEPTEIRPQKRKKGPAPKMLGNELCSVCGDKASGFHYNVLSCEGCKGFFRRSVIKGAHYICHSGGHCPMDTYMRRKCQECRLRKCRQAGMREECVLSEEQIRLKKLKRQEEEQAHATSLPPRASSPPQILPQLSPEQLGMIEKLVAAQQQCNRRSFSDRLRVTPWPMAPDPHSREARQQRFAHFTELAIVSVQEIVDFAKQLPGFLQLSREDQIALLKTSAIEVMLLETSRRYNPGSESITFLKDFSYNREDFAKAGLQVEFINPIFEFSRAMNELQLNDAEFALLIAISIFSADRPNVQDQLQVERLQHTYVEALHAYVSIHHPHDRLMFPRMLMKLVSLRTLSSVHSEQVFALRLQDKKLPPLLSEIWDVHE
In short: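 In this multiplexed TRANS system, compounds act on HepG2 cells carrying GAL4-UAS reporter units and a receptor-GAL4 fusion for 24 h. Induced reporter RNA is amplified, fluorescently labelled and sized by capillary electrophoresis, with DMSO as baseline.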

[4] = ATG_M_06_TRANS: Attagene TRANS-FACTORIAL HepG2 Assay for M06 Transcription Factor (Internal Marker) (AID 2282983; active means hit-call score of the fitted dose curve at least 0.9, where 1 is the maximum;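 further: reporter transcript level by RT-PCR then capillary electrophoresis fluorescence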); settings: HepG2 Attagene TRANS M06 internal marker reporter
In short: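 Internal-marker background readout from a multiplexed TRANS reporter system in HepG2; 24 h dosing; mRNA induction quantified by RT-PCR plus capillary electrophoresis fluorescence; DMSO as negative control and baseline.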

[5] = ATG_M_32_TRANS: Attagene TRANS-FACTORIAL HepG2 Assay for M32 Transcription Factor (Internal Marker) (AID 2282984; active means hit-call score of the fitted dose curve at least 0.9, where 1 is the maximum;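 further: transcript level of a background control reporter unit measured by RT-PCR and capillary electrophoresis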); settings: HepG2 Attagene TRANS M32 internal marker reporter
In short: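 HepG2 cells transiently transfected with GAL4-UAS reporter units, dosed for 24 hours. Reporter mRNA quantified by RT-PCR, 6-FAM labelling, HpaI digestion and capillary electrophoresis; internal-marker signal fitted upward relative to DMSO.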

[6] = biological target: Nuclear receptor subfamily 4 group A member 2 (Homo sapiens) (UniProt P43354); test: ATG_NURR1_TRANS: Attagene TRANS-FACTORIAL HepG2 Assay for human Nuclear Receptor Related Protein 1 (NURR1) (AID 2282985; active means hit-call score of the fitted dose curve at least 0.9, where 1 is the maximum); settings: HepG2 Attagene TRANS reporter, mRNA readout
Nuclear receptor subfamily 4 group A member 2 (Homo sapiens), sequence (P43354 whole entry, looked up, the tested form may be a part): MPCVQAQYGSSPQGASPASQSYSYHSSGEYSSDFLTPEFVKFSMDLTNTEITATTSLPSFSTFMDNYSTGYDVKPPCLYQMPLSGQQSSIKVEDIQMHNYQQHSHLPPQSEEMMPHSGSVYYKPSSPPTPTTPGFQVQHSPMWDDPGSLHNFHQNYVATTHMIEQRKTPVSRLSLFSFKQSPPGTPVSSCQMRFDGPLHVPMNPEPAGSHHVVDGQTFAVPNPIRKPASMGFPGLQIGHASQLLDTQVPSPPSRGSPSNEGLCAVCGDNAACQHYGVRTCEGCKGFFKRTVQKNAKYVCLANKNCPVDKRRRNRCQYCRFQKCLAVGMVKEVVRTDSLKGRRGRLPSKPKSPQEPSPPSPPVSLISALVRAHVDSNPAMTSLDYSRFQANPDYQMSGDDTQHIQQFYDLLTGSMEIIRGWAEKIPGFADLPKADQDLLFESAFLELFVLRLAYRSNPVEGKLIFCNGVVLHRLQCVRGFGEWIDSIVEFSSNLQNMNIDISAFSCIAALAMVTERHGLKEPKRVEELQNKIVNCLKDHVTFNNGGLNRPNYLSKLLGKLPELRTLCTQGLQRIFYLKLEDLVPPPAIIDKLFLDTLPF
In short: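 HepG2 cells transiently transfected with NURR1-Gal4 chimera and GAL4-UAS reporter units; after 24 hr compound exposure, reporter mRNA quantified by RT-PCR and capillary electrophoresis; gain of signal fitted against DMSO.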

[7] = biological target: Nuclear respiratory factor 1 (Homo sapiens) (UniProt Q16656); test: ATG_NRF1_CIS: Attagene CIS-FACTORIAL HepG2 Assay for human Nuclear Respiratory Factor 1 (NRF1) Orphan Gene (AID 2282987); settings: HepG2 NRF1 cis-element reporter, Attagene multiplex; actives raise or lower the signal
Nuclear respiratory factor 1 (Homo sapiens), sequence (Q16656 whole entry, looked up): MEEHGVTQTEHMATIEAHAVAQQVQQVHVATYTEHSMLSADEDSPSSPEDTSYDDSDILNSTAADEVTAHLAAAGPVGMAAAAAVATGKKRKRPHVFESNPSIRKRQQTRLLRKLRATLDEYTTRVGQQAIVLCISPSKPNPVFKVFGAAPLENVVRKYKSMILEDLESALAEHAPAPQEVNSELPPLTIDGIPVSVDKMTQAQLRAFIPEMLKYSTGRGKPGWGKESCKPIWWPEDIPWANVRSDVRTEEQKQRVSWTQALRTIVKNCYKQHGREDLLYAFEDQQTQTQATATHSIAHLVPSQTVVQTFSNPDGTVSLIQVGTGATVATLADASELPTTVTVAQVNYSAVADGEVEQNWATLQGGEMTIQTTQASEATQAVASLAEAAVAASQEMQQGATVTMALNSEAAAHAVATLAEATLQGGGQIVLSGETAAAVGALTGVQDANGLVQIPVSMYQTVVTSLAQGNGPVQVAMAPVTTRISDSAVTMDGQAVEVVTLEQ
In short: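 Reporter mRNA induction or loss in HepG2 cells after 24 h dosing; cis-regulated reporter constructs report endogenous transcription-factor activity. Quantified by RT-PCR/capillary electrophoresis fluorescence, DMSO-referenced.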

[8] = biological target: Myc proto-oncogene protein (Homo sapiens) (UniProt P01106); test: ATG_Myc_CIS: Attagene CIS-FACTORIAL HepG2 Assay for human Myelocytomatosis (Myc) Proto-Oncogene Transcription Factor (AID 2282990); settings: HepG2, Attagene cis-reporter transcription factor activity; actives raise or lower the signal
Myc proto-oncogene protein (Homo sapiens), sequence (P01106 whole entry, looked up, the tested form may be a part): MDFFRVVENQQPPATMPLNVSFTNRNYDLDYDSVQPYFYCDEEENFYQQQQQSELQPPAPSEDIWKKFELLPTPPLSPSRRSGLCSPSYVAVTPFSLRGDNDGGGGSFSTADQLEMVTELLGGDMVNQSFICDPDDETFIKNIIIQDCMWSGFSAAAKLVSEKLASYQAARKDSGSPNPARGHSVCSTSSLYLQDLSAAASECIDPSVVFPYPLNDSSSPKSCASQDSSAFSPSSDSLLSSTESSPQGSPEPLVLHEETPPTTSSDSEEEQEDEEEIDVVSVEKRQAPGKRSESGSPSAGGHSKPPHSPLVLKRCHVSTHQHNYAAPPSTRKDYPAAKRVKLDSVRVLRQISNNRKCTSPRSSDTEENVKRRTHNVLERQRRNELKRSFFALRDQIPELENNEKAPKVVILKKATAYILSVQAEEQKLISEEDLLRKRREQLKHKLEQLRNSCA
In short: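 Fluorescence intensity of reporter-specific cDNA fragments, separated by capillary electrophoresis, gives the signal. Transfected HepG2 cells carrying cis-promoter reporter constructs are incubated with compound for 24 h; DMSO serves as baseline.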

[9] = ATG_NRF2_ARE_CIS: Attagene CIS-FACTORIAL HepG2 Assay for human Nuclear Factor Erythroid 2 Related Factor 2 (NFR2) response to Antioxidant Response Elements (ARE) (AID 2282992); settings: HepG2 Attagene ARE/NRF2 reporter, transcription factor activity; actives raise or lower the signal;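 on AC50: reporter mRNA level measured by RT-PCR and capillary electrophoresis fluorescence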
In short: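 Transient MRTU transfection of HepG2; 24 h compound exposure; TriZol RNA, RT with oligo(dT), PCR, 6-FAM primer extension, HpaI cut, CE. Bidirectional fit vs DMSO.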

[10] = biological target: Cellular tumor antigen p53 (Homo sapiens) (UniProt P04637); test: ATG_p53_CIS: Attagene CIS-FACTORIAL HepG2 Assay for human p53 Transcription Factor (AID 2282994); settings: HepG2 p53 cis-element reporter, Attagene mRNA; actives raise or lower the signal
Cellular tumor antigen p53 (Homo sapiens), sequence (P04637 whole entry, looked up): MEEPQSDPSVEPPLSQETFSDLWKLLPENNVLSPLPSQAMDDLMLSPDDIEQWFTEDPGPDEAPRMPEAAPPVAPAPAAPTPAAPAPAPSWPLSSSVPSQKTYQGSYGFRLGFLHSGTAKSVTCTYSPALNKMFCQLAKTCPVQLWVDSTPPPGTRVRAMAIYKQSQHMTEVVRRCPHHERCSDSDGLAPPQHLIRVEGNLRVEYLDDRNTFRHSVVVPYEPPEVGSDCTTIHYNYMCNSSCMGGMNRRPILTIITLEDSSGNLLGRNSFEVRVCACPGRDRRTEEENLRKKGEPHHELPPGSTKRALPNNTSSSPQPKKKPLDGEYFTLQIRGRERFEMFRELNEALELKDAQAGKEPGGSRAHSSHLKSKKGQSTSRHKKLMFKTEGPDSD
In short: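 HepG2, transient MRTU transfection (cis promoter elements, endogenous TFs); 24 h dosing; RNA isolation, RT-PCR, 6-FAM primer extension, HpaI digest, CE fluorescence; bidirectional fit vs DMSO.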

[11] = BSK_3C_TissueFactor: BioMAP Diversity Plus: 3C Assay for Tissue Factor Biomarker Activity (AID 2282997); settings: BioMAP 3C HUVEC, tissue factor biomarker readout; actives raise or lower the signal
In short: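 Endothelial monolayers (human umbilical vein, primary) are dosed, incubated 24 h, and assayed for Tissue Factor by ELISA; DMSO serves as negative control for bidirectional fitting.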

[12] = BSK_3C_uPAR: BioMAP Diversity Plus: 3C Assay for Urokinase-type plasminogen activator receptor (uPAR) Biomarker Activity (AID 2282998); settings: BioMAP 3C HUVEC, uPAR biomarker ELISA; actives raise or lower the signal
In short: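 Values derive from bidirectional curve fitting relative to DMSO, which served as baseline of activity. uPAR was measured by ELISA in human umbilical vein endothelial primary cultures 24 h after compound addition.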

[13] = BSK_3C_VCAM1: BioMAP Diversity Plus: 3C Assay for Vascular cell adhesion molecule 1 (VCAM1) Biomarker Activity (AID 2282999); settings: BioMAP 3C HUVEC, VCAM1 ELISA, cytokine-stimulated; actives raise or lower the signal
In short: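 Human umbilical vein endothelial cells (3C system), biomarker read by ELISA 24 h after dosing; bidirectional fit against DMSO baseline. Cytotoxicity tracked by SRB total-protein staining in parallel cultures at biomarker time.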

[14] = BSK_4H_Eotaxin3: BioMAP Diversity Plus: 4H Assay for Eotaxin 3 Biomarker Activity (AID 2283000); settings: primary human endothelial cells (HUVEC); actives raise or lower the signal;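 on outcome: CCL26 protein level quantified by ELISA in parallel with SRB cytotoxicity check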
In short: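 ELISA quantitation of CCL26 (Eotaxin-3) protein from chemically dosed human vascular endothelial cells at 24 h; increases and decreases both scored relative to DMSO-treated baseline.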

[15] = biological target: Hepatocyte nuclear factor 4-alpha (Homo sapiens) (UniProt P41235); test: ATG_HNF4a_TRANS: Attagene TRANS-FACTORIAL HepG2 Assay for human Hepatocyte Nuclear Factor 4 alpha (HNF4a) (AID 2282982; active means hit-call score of the fitted dose curve at least 0.9, where 1 is the maximum); settings: HepG2 HNF4a transactivation reporter, mRNA readout
Hepatocyte nuclear factor 4-alpha (Homo sapiens), sequence (P41235 whole entry, looked up, the tested form may be a part): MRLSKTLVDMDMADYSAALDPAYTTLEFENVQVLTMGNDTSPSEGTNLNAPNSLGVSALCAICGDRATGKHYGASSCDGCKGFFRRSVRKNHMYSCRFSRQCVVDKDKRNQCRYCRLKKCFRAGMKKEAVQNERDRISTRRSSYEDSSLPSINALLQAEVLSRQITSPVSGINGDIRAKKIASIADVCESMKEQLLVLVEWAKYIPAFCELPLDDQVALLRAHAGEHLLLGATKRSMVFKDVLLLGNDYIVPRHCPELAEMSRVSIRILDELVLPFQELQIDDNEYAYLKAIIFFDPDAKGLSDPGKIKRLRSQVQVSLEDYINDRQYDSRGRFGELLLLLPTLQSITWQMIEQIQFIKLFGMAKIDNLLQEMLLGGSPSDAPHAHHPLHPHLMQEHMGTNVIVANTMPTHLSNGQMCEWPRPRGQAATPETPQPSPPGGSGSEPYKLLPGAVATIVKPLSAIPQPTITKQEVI
In short: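 HepG2 cells transiently transfected with HNF4a-Gal4 chimera and GAL4-UAS reporter units, dosed for 24 h. Reporter mRNA measured by RT-PCR, fluorescent primer extension and capillary electrophoresis; gain-of-signal fitted relative to DMSO.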

[16] = ATG_Oct_MLP_CIS: Attagene CIS-FACTORIAL HepG2 Assay for human Octamer-Binding Transcription Factor (Oct) (AID 2282993); settings: HepG2 Attagene cis-factorial Oct reporter, mRNA; actives raise or lower the signal
In short: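 After 24 h compound exposure, transfected HepG2 cells were lysed for total RNA; reporter-specific cDNA was PCR-amplified, fluorescently labelled and sized by capillary electrophoresis. Bidirectional curve fitting used DMSO as baseline.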

[17] = biological target: Transcriptional activator Myb (Homo sapiens) (UniProt P10242); test: ATG_Myb_CIS: Attagene CIS-FACTORIAL HepG2 Assay for human Myeloblastosis (Myb) Proto-Oncogene Transcription Factor (AID 2282986); settings: HepG2 Attagene CIS-FACTORIAL Myb reporter transcription; actives raise or lower the signal
Transcriptional activator Myb (Homo sapiens), sequence (P10242 whole entry, looked up): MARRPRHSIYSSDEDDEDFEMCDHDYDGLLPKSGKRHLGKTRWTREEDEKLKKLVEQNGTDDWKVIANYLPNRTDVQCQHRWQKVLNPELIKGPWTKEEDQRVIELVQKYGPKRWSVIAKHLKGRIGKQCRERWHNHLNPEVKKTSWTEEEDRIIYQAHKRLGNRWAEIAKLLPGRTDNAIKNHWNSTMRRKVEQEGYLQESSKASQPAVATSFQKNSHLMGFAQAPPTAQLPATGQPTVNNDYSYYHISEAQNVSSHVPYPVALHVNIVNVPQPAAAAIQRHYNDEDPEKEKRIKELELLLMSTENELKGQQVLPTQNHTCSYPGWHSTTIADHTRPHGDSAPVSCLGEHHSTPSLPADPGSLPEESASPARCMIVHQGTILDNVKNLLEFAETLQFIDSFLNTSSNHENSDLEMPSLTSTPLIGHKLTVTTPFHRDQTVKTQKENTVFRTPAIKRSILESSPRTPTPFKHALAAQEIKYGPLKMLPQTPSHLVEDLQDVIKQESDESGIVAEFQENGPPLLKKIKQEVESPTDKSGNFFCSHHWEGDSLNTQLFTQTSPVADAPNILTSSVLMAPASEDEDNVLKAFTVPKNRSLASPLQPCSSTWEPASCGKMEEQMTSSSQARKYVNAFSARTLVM
In short: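 Using HepG2 liver cells bearing transiently transfected cis-promoter reporter constructs, the assay measures induction or loss of reporter mRNA after 24 hours of dosing. Detection used fluorescently labeled RT-PCR products separated by capillary electrophoresis.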

[18] = ATG_NFI_CIS: Attagene CIS-FACTORIAL HepG2 Assay for human Nuclear Factor I (NFI) (AID 2282989); settings: HepG2 cis-regulatory reporter, NFI response element transcription; actives raise or lower the signal
In short: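 Multiplexed cis-reporter system in human HepG2 cells reports native TF activity as reporter mRNA induction 24 h post-dose. Fragments labelled with 6-FAM, HpaI-digested and resolved by capillary electrophoresis; activity fitted both directions versus DMSO.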

Structure (SMILES)	outcome [1]	outcome [2]	outcome [3]	outcome [4]	outcome [5]	outcome [6]	outcome [7]	outcome [8]	AC50 [9]	outcome [9]	outcome [10]	outcome [11]	outcome [12]	outcome [13]	outcome [14]	outcome [15]	outcome [16]	AC50 [14]	outcome [17]	outcome [18]
FC(F)(F)C(F)(F)C(F)(F)C(F)(F)C(F)(F)C(F)(F)I	inactive	inactive	inactive	inactive	inactive	inactive	inactive	inactive	107 µM (active)	inactive	inactive	inactive	inactive	inactive	inactive	–	–	–	–	–
c1ccc2c(c1)-c1cccc3c1c-2cc1ccccc13	inactive	–	inactive	inactive	inactive	inactive	inactive	inactive	204 nM (active) and 29.8 µM (active)	–	–	inactive	inactive	inactive	–	inactive	inactive	0.148 µM (active)	–	–
NCC(F)(F)C(F)(F)C(F)(F)C(F)(F)F	inactive	inactive	inactive	inactive	inactive	inactive	inactive	inactive	–	inactive	inactive	inactive	inactive	inactive	inactive	inactive	–	–	inactive	inactive
